Source: PubChem BioAssay
In the library only some 3.9% were active in any assay of this set; here they are far more common.
SUMO HTRF inh: inhibitors of in vitro SUMOylation cascade, primary screen, biochemical, HTRF, uHTS | SUMO-conjugating enzyme UBC9 (Homo sapiens), P63279 | HTRF SUMOylation assay, SAE1/SAE2 + UBC9 | inhibition, % at 35 µM | hit rate 0.36% among 290,000; in the data active = inhibition above about 50%, passing the limit was not always enough
H9c2 protect: cardioprotection against H2O2-induced cell death, primary screen, uHTS, H9c2 cells, ATPLite luminescence | AID 588492, 2011 | protection from H2O2 cell death, % at 20 µM | H9c2 cardiomyocytes, H2O2 injury protection, 2 h | hit rate 0.63% among 360,000;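 active = compounds giving at least 50% protection of heart cells from peroxide-induced death in the single-dose screen, raw or plate-pattern-corrected value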
ALR inh: inhibitors of human ALR sulfhydryl oxidase, primary screen, biochemical, H2O2 detection, HRP-luminol luminescence, single point; FAD-linked sulfhydryl oxidase ALR (Homo sapiens), P55789; purified ALR, DTT oxidation; inhibition, % (test concentration not listed); hit rate 3.8% among 290,000;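 active = mean replicate inhibition above about 79%, with every replicate also reaching it, limit read from the data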
NTR1 ag: agonists of human NTR1, primary screen, imaging, U2OS cells, beta-arrestin-GFP, high content | Neurotensin receptor type 1 (Homo sapiens), P30989 | NTR1-U2OS beta-arrestin-GFP spot imaging, agonist mode | activation, % at 20 µM | hit rate 0.17% among 330,000 | AID 493036, 2011;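 active = activation at or above 40% of the spot to cytoplasm intensity ratio, with at least 20 cells analyzed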
Target sequence (P30989 whole entry, looked up): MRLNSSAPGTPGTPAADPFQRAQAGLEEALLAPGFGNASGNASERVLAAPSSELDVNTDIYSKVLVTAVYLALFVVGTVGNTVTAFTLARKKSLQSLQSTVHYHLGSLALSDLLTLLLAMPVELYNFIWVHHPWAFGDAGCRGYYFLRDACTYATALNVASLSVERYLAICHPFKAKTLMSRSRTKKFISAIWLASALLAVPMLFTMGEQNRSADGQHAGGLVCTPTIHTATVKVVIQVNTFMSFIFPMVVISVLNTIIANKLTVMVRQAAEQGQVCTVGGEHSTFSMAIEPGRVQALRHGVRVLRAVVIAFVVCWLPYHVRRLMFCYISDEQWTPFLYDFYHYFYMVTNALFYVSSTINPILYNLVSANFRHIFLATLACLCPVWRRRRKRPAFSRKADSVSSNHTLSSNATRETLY
Large screens that a line does not name were inactive.

COc1cc(Cn2c(-c3ccc(O)c(OC)c3)nc3ccccc32)ccc1O	ALR inh 99
COC(=O)c1ccc(NC(=O)CSc2nncn2-c2ccccn2)cc1	ALR inh 99
Cc1ccc(CNC(=O)CN2C(=O)C3(OCCCO3)c3ccccc32)cc1	none
Cc1cc(SCC(=O)N/N=C/c2ccc(O)c(O)c2)c(C)cc1Br	H9c2 protect 54, ALR inh 99
Cc1cc(Sc2nnc(/N=C/N(C)C)s2)c2ccccc2n1	ALR inh 98
O=C(CC(=O)N/N=C/c1ccccc1O)NCc1cccnc1	H9c2 protect 63
CNC(=O)CCSSCCC(=O)NC	none
COc1cccc(NC(=O)CCCn2c(=S)[nH]c3ccccc3c2=O)c1	ALR inh 83
CCCC(=O)Nc1ccc(OCC(=O)OC)cc1	none
CN(C)c1ccc(C2N(c3ccc(Cl)cc3)C(=O)C3CCCN32)cc1 (stereo not given)	none
O=C(CN1CCOCC1)Nc1ccccc1Cl	none
C=CCN1C(=O)CSC1=Nc1ccc(NC(C)=O)cc1	none
CN(CCOc1ccc(Cl)cc1)C(=O)CNS(=O)(=O)c1ccc(N(C)C)c([N+](=O)[O-])c1	none (no result: SUMO HTRF inh, ALR inh)
COc1ccc(/C=N/Nc2cc(C)nc3ccc(Br)cc23)cc1	none
Cc1occc1C(=O)NNC1=CC(=O)CC(C)(C)C1	ALR inh 89
Cc1cc(C)c(C#N)c(N2CCN(c3ccccc3F)CC2)n1	none (no result: ALR inh)
COc1ccccc1NC(=O)c1ccc2[nH]c(C)c(C)c2c1	ALR inh 87
Cc1ccccc1Nc1nc(N)nc(CN(C)c2ccccc2)n1	none
O=C1NC(=S)S/C1=C\C=C\c1ccc([N+](=O)[O-])o1	SUMO HTRF inh 86.4 (no result: ALR inh, NTR1 ag)
c1ccc(-c2cccc(-c3ccccn3)n2)nc1	H9c2 protect 65.0
COC(=O)c1ccc(CSc2nc3ccc(C)cc3[nH]2)o1	ALR inh 95
Cn1c(=O)c2[nH]c(NN=Cc3ccc(Br)cc3)nc2n(C)c1=O	H9c2 protect 58 (no result: SUMO HTRF inh, ALR inh, NTR1 ag)
CN(C)S(=O)(=O)c1ccc(Cl)c(C(=O)NC2CCN(Cc3ccccc3)C2)c1 (stereo not given)	none
COc1cc(-c2nc(=S)[nH][nH]2)cc(OC)c1OC	ALR inh 99
CCCc1cc(=O)[nH]c(SCC(=O)N2CCN(c3ccccc3)CC2)n1	none
NC(=O)c1ccsc1NC(=O)COC(=O)c1ccc([N+](=O)[O-])o1	none (no result: SUMO HTRF inh)
O=C(CCN1C(=O)/C(=C/c2cccs2)SC1=S)Nc1ccc(O)cc1	none
Cc1cc(C(=O)CSc2nnnn2-c2ccccc2)c(C)n1CCc1ccccc1	none
O=C(CCSc1nc2cc(Cl)ccc2o1)N1CCOCC1	ALR inh 98.6
Cc1oc(-c2ccc(Cl)cc2)nc1CS(=O)CC(=O)NC1CCCC1 (stereo not given)	ALR inh 99.0
CC(C)(CO)N=Cc1c(O)[nH]c2ccccc12	ALR inh 100
COc1cccc(/C=N/NC(=O)c2ccncc2)c1OC(=O)c1ccc(Br)cc1	H9c2 protect 55
CC1CC(=O)N(CC(=O)N2CCCC2)c2ccccc2S1 (stereo not given)	none
COc1ccccc1NC(=S)NCc1ccc(F)cc1	none
COC(=O)N/N=C/c1cc(C)n(-c2ccc(Br)cc2)c1C	none
Oc1[nH]c2ccccc2c1N=Nc1nc2ccccc2s1	ALR inh 88
O=C(O)CCn1cc(C2CC(c3ccccc3)=NN2c2ccccc2)c(-c2ccccc2)n1 (stereo not given)	ALR inh 99
COC(=O)c1ccc(C(=O)N2CCCC(Nc3ccc(C(C)C)cc3)C2)cc1 (stereo not given)	ALR inh 98
O=C(Cc1ccccc1)N1CCN=C1SCc1ccc([N+](=O)[O-])cc1	none (no result: ALR inh)
CCn1c(-c2ccc(N(C)C)cc2)nc2ccccc21	ALR inh 99
CCOc1ccc(NC(=O)N(CCCN2CCOCC2)Cc2cccnc2)cc1	none
Fc1ccccc1-c1nnc2ccc3ccccc3n12	none
Cc1ccc(Oc2ccc(OCC(=O)NC(C)C(=O)O)cc2)cc1 (stereo not given)	none
NNC(=O)COc1ccc(-c2n[nH]c(C(F)(F)F)c2-c2ccc(Br)cc2)c(O)c1	none
S=c1[nH]c2ccccc2n2c(=S)[nH]nc12	ALR inh 98.7
CCCn1c(=O)c(C(=O)NNC(=O)c2ccccc2[N+](=O)[O-])c(O)c2ccccc21	none
COc1ccc(Cn2nnnc2CN2CCN(c3ccc(OC)cc3)CC2)cc1	none
